Rows were chosen to be rich in hits. Some 2.7% of all compounds tested hit in one or more screens of this group.
PAFAH1B2 inh – PAFAH1B2 (human) inhibition | P68402 | recombinant PAFAH1B2, FP-rhodamine activity probe, fluorescence polarization | inhibition, % at 3.39 µM | 340,000 tested, 1.2% active | AID 492953;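 active = inhibition above the mean of all tested compounds plus 3 SD, cut at about 24% in these data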;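 also: 0% = enzyme with DMSO and 100% = wells lacking PAFAH1B2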
PAFAH2 inh – inhibitors of human PAFAH2 | inhibition, % at 3.39 µM | recombinant PAFAH2, FP-rhodamine activity probe, fluorescence polarization | 340,000 tested, 0.99% active;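 active = inhibition above the mean over all tested compounds plus 3 SD, cut at about 30% in these data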;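 also: inhibitors block probe labeling of enzyme so polarization drops; 0% = enzyme with DMSO and 100% = wells lacking PAFAH2 protein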
pPAFAH FP inh – pPAFAH (human) enzyme inhibition. Q13093. recombinant pPAFAH, FP-rhodamine probe fluorescence polarization. inhibition, % at 3.39 µM. 330,000 tested, 1.5% active;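 active = inhibition above the mean inhibition across the screen plus 3 SD, cut at about 25% in these data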;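 also: inhibitors block binding of the rhodamine activity-based probe so polarization drops; 0% = enzyme with DMSO and 100% = wells lacking pPAFAH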
Target sequence (Q13093 whole entry, looked up): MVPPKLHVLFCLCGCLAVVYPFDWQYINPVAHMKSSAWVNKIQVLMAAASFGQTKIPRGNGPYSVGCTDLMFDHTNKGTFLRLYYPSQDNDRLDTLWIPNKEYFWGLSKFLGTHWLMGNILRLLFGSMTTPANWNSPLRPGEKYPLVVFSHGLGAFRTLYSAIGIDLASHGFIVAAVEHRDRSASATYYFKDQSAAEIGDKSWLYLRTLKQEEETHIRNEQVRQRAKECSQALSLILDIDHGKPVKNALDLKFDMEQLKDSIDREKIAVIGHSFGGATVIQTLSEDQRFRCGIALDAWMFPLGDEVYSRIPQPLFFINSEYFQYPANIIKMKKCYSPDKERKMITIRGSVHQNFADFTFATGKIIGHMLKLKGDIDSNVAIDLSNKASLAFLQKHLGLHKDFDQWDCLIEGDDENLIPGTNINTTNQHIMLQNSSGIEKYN
TCR-CD3 inh – blocks the human TCR-CD3 interaction | inhibition, % at 9.4 µM | AID 651800 | TAMRA-labeled TCR probe fluorescence, biochemical | 360,000 tested, 0.37% active; in the data active = inhibition above about 19%;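 also: recombinant mutant TCR 2C K166C tagged with TAMRA read by polarization; 0% = receptor in buffer alone and 100% = receptor with positive control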
PAFAH1B3 inh – PAFAH1B3 (human) inhibition | inhibition, % at 3.39 µM | 340,000 tested, 0.28% active | recombinant PAFAH1B3, FP-rhodamine probe, fluorescence polarization | Q15102;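 active = inhibition above the screen-wide average of all tested compounds plus 3 SD, cut at about 25% in these data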;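 also: 0% = enzyme with DMSO only and 100% = wells lacking PAFAH1B3 protein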
pPAFAH confirm – confirmation of human plasma PAF acetylhydrolase (pPAFAH) inhibitors; shares compounds with pPAFAH FP inh; recombinant pPAFAH, FP-Rh probe fluorescence polarization; inhibition, % at 3.39 µM; 2,300 tested, 72% active;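 active = mean inhibition of the triplicate above the hit cutoff set for the earlier primary screen, cut at about 25% in these data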;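 also: 0% = enzyme with DMSO and 100% = wells lacking pPAFAH enzyme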
Starred values were filed as active, the others as inactive; · = no result shown.

SMILES	PAFAH1B2 inh	PAFAH2 inh	pPAFAH FP inh	TCR-CD3 inh	PAFAH1B3 inh	pPAFAH confirm
CCOC(=O)C1CCCN(C(=O)C2c3ccccc3Oc3ccccc32)C1 (stereo unspecified)	24*	54*	55*	5	43*	9
CCN(c1ccccc1)S(=O)(=O)c1ccc(Cl)c(C(=O)N2CCCC2)c1	4	6	3	4	6	·
Cc1cccc(NC(=O)CN2CCN(C(=O)CNC(=O)Cc3cccc4ccccc34)CC2)c1C	3	3	48*	-2	6	4
CC1=C([N+](=O)[O-])C(c2ccc(Cl)cc2)NC(=O)N1C (stereo unspecified)	2	4	2	-4	5	·
O=C(CN1C(=O)CSC1=O)NCc1ccccc1	0	-8	78*	-2	1	-7
Cc1nn(-c2ccccc2)c(/N=C/c2ccccc2O)c1-c1ccccc1	3	2	35*	3	8	10
O=C(O)CN1C(=O)/C(=C\c2cc(Br)ccc2OCc2ccc([N+](=O)[O-])cc2)SC1=S	6	12	59*	-1	8	58*
Cc1ccccc1-n1c(SCC(=O)N2CCOCC2)nc(O)cc1=O	0	5	39*	1	2	8
C[C@H](CO)N1C[C@H](C)[C@@H](CN(C)S(=O)(=O)c2cccs2)Oc2ccc(NS(=O)(=O)c3ccccc3)cc2CC1=O	0	7	14	4	6	·
CCCCN(C=O)c1c(CC)nc2c(OCC(=O)N3CCOCC3)cccn12	·	·	·	6	·	·
Cc1ccc(NC(=O)CCS(=O)(=O)c2cccc3nonc23)c(Br)c1	0	-4	5	4	6	·
CC(C)Oc1ccc(CNCCC2(C(C)C)CCOC(C)(C)C2)cc1 (stereo unspecified)	1	-7	57*	3	2	5
C=Cc1ccc(Cn2c(C)c(C(=O)NCc3ccc(C#N)cc3)sc2=O)cc1	·	·	·	3	·	·
c1ccc(-c2cncn2-c2ccccc2)cc1	10	-5	-1	-2	2	·
O=C(O)c1cccc(N2C(=O)c3cccc4cccc(c34)C2=O)c1	7	2	·	-5	8	·
CCOc1cc(C(=O)OC(C)C(=O)Nc2ncc(Cl)cc2Cl)ccc1OCC(=O)N1CCOCC1 (stereo unspecified)	2	11	-1	-3	5	·
CCc1ccc2c(c1)c(N=NC1=NC(=O)CS1)c(O)n2CC	6	12	6	3	5	·
COc1ccc(-c2coc3cc(OC(=O)N4CCOCC4)ccc3c2=O)cc1	-8	7	51*	1	5	43*
Cc1ccc(NC(=O)CN(C)S(=O)(=O)c2ccc3[nH]c(=O)oc3c2)c(C)c1	8	2	5	6	-1	·
COc1ccc(NS(=O)(=O)c2ccc(OC)c(NC(=O)CNC(=O)c3ccc(OC)cc3)c2)cc1	2	-8	18	-6	-1	·
CSCCC(NC(=O)c1ccccc1)C(=O)N(C)CC(=O)Nc1ccc(N2CCOCC2)cc1 (stereo unspecified)	3	9	36*	-6	5	32*
COc1ccc(CCN2CC(C(=O)NCCc3ccccc3C(F)(F)F)CCC2=O)cc1 (stereo unspecified)	1	-3	5	-3	7	·
N=C1SC(c2ccccc2)C(=O)N1c1ncc(Cc2ccccc2)s1 (stereo unspecified)	34*	28	39*	1	3	44*
CCc1cc(=O)oc2cc(C)c(CN3CCCC(C)C3)c(O)c12 (stereo unspecified)	-3	8	52*	0	6	13
COc1ccc(-n2cc(-c3ccccc3)c3c(NN4CCOCC4)ncnc32)cc1	2	5	20	-13	3	·
SMILES	PAFAH1B2 inh	PAFAH2 inh	pPAFAH FP inh	TCR-CD3 inh	PAFAH1B3 inh	pPAFAH confirm
O=C(O)c1cc(N/N=C/c2ccc(N3CCOCC3)s2)ccc1Cl	1	16	74*	7	9	19
Clc1ccc(-c2nnc(N3CCCC3)nn2)cc1	-1	-2	50*	7	2	7
COC(=O)c1cc2c(c3c4cc(C)ccc4n(S(=O)(=O)c4ccc(OC)cc4)c13)C(=O)N(Cc1ccccc1)C2	·	·	·	-2	·	·
COc1ccc(NC(=O)c2c(F)cccc2F)cc1S(=O)(=O)Nc1ccc(Br)cc1	0	-12	36*	6	-8	28*
CC(=O)N1CCC(C(=O)N2c3ccccc3N=C(c3ccc4c(c3)OCO4)C2C(=O)NCc2ccccc2)CC1 (stereo unspecified)	·	·	·	-10	·	·
O=C(CNC(=O)c1cccs1)OCc1ccc(Cl)cc1	3	3	2	-9	4	·
CNc1ccc(Br)cc(C(=O)/C=C/c2ccc(Cl)cc2Cl)c1=O	4	30*	51*	11	4	36*
CC1(C)CC(=O)C(C=Nc2ccc3c(c2)OCO3)=C(O)C1	-7	2	5	1	10	·
O=c1oc2ccccc2c(O)c1Cc1cc(Cl)c2cccnc2c1O	6	20	50*	0	14	66*
O=C(O)COc1ccccc1/C=N/NC(=O)c1cc2ccccc2cc1O	5	1	43*	5	3	2
CCC1COCCS(=O)(=O)N1Cc1ccccc1F (stereo unspecified)	-1	-6	-3	-1	2	·
O=C(NNC(=O)c1cc2ccccc2cc1O)Nc1ccccc1F	3	2	65*	13	14	37*
CCOC(=O)N1CCN(C(=O)COC(=O)c2ccc(S(=O)(=O)N(CC)CC)cc2)CC1	5	3	7	-5	1	·
Brc1cc2c(cc1Br)OCCOCCOCCOCCO2	1	-1	4	5	8	·
CCN(CC)c1ccc(N2C(=O)CSC2=S)cc1	-5	-15	48*	-18	-15	3
CSC(=Cc1ccc(C(=O)c2ccc(C)cc2)n1C)S(C)=O (stereo unspecified)	·	·	·	-1	·	·
Nc1cc(=O)[nH]c(SCc2ccccc2)n1	·	·	·	0	·	·
O=C(c1ccc(Cl)c(S(=O)(=O)N2CCc3ccccc32)c1)N1CCN(c2ccccc2O)CC1	5	5	37*	-5	-1	20
CCOC(=O)c1c(N)sc2c1CCSC2	-3	-4	13	-8	3	·
COCCCn1c(SCC(=O)N2CCOCC2)nnc1-c1ccco1	3	-1	3	-1	0	·
CCCCCCCCCCCCN1[C@@H](CC(=O)O)c2cc(C(F)(F)F)ccc2S1(=O)=O	23	11	44*	1	3	41*
Cc1ccc(S(=O)(=O)N2CCN(CC(O)c3ccccc3)CC2)cc1C (stereo unspecified)	1	1	4	-2	-12	·
CCNc1c2c3c(cccc3n(C)c1=O)C(=O)c1ccccc1-2	·	·	53*	·	·	45*
CCCCNc1nc2c(c(=O)n(Cc3ccccc3)c(=O)n2C)n1C	3	0	4	-6	1	·
